Results filed as inconclusive are left out. A call without a number means that no potency is given here. Active and inactive are the calls of the source. Calls follow the shape of the dose curve; as a rule, active = well fitted curve in the direction sought with a large enough effect; inconclusive = small, poorly fitted or top-dose-only effect, or another doubt; inactive = no such curve, though single readings can be large; an effect the other way counts as inactive or inconclusive.
Assays:
[1] = qHTS assay for measurement of the activity of small molecule inhibitors on Zika virus induced Caspase-3 activity in human astrocytoma cells (AID 1224859)
Outline: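 Luminescent caspase-3/7 read-out (30 min reagent, room temperature) in human SNB-19 cells infected 6 h with ZIKV (2 FFU/cell) after 1 h compound pre-incubation; Data were normalised to uninfected and infected wells.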

[2] = qHTS Screen of the MIPE 4.0 Collection Against Ewings Sarcoma (TC71) (AID 1259253); also: nearly all actives have a fitted effect of over 40% in size; also: potency is read from the fitted curve at half-maximal effect
Outline: (§1)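 After a 4 h attachment period in RPMI/5% FBS, cells were pin-dosed with test compounds; DMSO served as negative and 9.2 uM bortezomib (final) as positive control. Luminescent CellTiter-Glo signal at 48 h defined viability.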

[3] = P-glycoprotein substrates identified in KB-8-5-11 adenocarcinoma cell line, qHTS therapeutic library screen (AID 1346987); also: nearly all actives have a fitted effect of over 65% in size; also: potency is read from the fitted curve at half-maximal effect
Outline: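 Human cervical adenocarcinoma KB-8-5-11 cells, selected in colchicine to over-express P-gp and assayed without it, were exposed for 72 h to titrated compounds. An ATP-based luminescent viability signal gave AC50.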

[4] = NS1 protein of Zika virus - qHTS assay to identify small molecule inhibitors in human HEK 293 cells (AID 1347053); also: nearly all actives have a fitted effect of over 55% in size; also: potency is read from the fitted curve at half-maximal effect
Outline: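 In this cell-based screen, HEK 293 cultures received compound for one hour before Zika MR766 at MOI = 0.5. NS1 was quantified 24 hours later by TR-FRET, normalized to virus-free wells and infected wells.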

[5] = qHTS of pediatric cancer cell lines to identify multiple opportunities for drug repurposing: Primary screen for TC32 cells (AID 1347089); also: nearly all actives have a fitted effect of over 60% in size; also: potency is read from the fitted curve at half-maximal effect
Outline: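 A viability screen of TC32 cells was run over 48 h, with primary MIPE doses spanning 0.78 nM–46 µM and NPC doses 0.59 nM–46 µM. ATP luminescence (CellTiter-Glo) served as the read-out.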

[6] = qHTS of pediatric cancer cell lines to identify multiple opportunities for drug repurposing: Primary screen for SJ-GBM2 cells (AID 1347091); also: potency is read from the fitted curve at half-maximal effect
Outline: (§2)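 Cell viability, CellTiter-Glo luminescence; 500-1,000 cells/well, 8- or 11-point titration, 48 h compound exposure at 37 degrees C, 5% CO2. Controls: DMSO neutral, bortezomib 2.3 µM final as positive.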

[7] = qHTS of pediatric cancer cell lines to identify multiple opportunities for drug repurposing: Primary screen for DAOY cells (AID 1347090); also: nearly all actives have a fitted effect of over 55% in size; also: potency is read from the fitted curve at half-maximal effect
Outline: as §2

[8] = qHTS Screen of the MIPE 4.0 Collection Against Ewings Sarcoma (TC32) (AID 1259256); also: nearly all actives have a fitted effect of over 45% in size; also: potency is read from the fitted curve at half-maximal effect
Outline: as §1

[9] = P-glycoprotein substrates identified in KB-3-1 adenocarcinoma cell line, qHTS therapeutic library screen (AID 1346986); also: nearly all actives have a fitted effect of over 60% in size;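 also: potency is read from the fitted curve at half-maximal effect; potency is for cytotoxicity meaning loss of cell viability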
Outline: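 Dose-response cytotoxicity, KB-3-1 vs P-gp-high KB-8-5-11, no colchicine in assay medium. Read: CellTiter-Glo at 72 h.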

[10] = qHTS Screen of the MIPE 4.0 Collection Against Ewings Sarcoma (EW8) (AID 1259255); also: nearly all actives have a fitted effect of over 35% in size
Outline: as §1

[11] = Identifying Small Molecule Inhibitors of Pancreatic Cancer Stem Cells (Panc1, Spheroid) (AID 1259359); settings: Panc1 spheroid cancer stem cell viability;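 also: potency is read from the fitted curve at half-maximal effect; compound exposure lasted 48 h before reading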
Outline: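 Monolayer and spheroid cultures are compared. Spheroids form over 14 days in stem cell medium on hydrogel-coated low-attachment plates, then are exposed to compound for 48 h before CellTiter-Glo luminescence.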

[12] = qHTS assay to identify small molecule inhibitors of chordoma cells - UCH-2 (AID 1259356); also: series mostly up to about 46 µM

SMILES	Potency [1]	Potency [2]	Potency [3]	Potency [4]	Potency [5]	Potency [6]	Potency [7]	Potency [8]	Potency [9]	Potency [10]	Potency [11]	outcome [12]
CN(C)C1CCN(C(=O)c2ccc(NC(=O)Nc3nc(N4CCOCC4)nc(N4CCOCC4)n3)cc2)CC1	inactive	0.0743 µM (active)	14.8 µM (active)	0.418 µM (active)	65.8 nM (active)	0.105 µM (active)						
CC#CCn1c(N2CCC[C@@H](N)C2)nc2c1c(=O)n(Cc1nc(C)c3ccccc3n1)c(=O)n2C	inactive	26.4 µM (active)	inactive	inactive	inactive	inactive	inactive					
CCOC(=O)C1=C(N)Oc2ccc(Br)cc2C1C(C#N)C(=O)OCC (stereo not drawn)	inactive	23.5 µM (active)	inactive	inactive	inactive	7.43 µM (active)		37.2 µM (active)	inactive			
CO[C@H]1C=CO[C@@]2(C)Oc3c(C)c(O)c4c(O)c(c5c(c4c3C2=O)NC2(CCN(CC(C)C)CC2)N=5)=NC(=O)C(C)=CC=C[C@H](C)[C@H](O)[C@@H](C)[C@@H](O)[C@@H](C)[C@H](OC(C)=O)[C@H]1C	inactive	inactive		inactive	inactive	inactive	inactive	inactive				
Nc1ncnc2ccccc12	inactive		inactive	inactive	inactive	inactive	18.7 µM (active)	inactive	inactive	inactive		
COc1ccc(-n2c(C)c([N+](=O)[O-])c3ccc(O)cc32)cc1	inactive	16.6 µM (active)	inactive	inactive	inactive	inactive	inactive	26.4 µM (active)				
Cc1ccn(-c2ccc(-c3ncco3)cc2)c(=O)c1-c1ccc2nc(N)ncc2c1	inactive	16.6 µM (active)	inactive	inactive				3.72 µM (active)				
CC1(C)CCC(CN2CCN(c3ccc(C(=O)NS(=O)(=O)c4ccc(NCC5CCOCC5)c([N+](=O)[O-])c4)c(Oc4cnc5[nH]ccc5c4)c3)CC2)=C(c2ccc(Cl)cc2)C1	inactive	23.5 µM (active)	inactive	inactive	inactive	2.96 µM (active)	14.8 µM (active)					
Nc1ncnc2c1nc(Cl)n2[C@@H]1O[C@H](CO)[C@@H](O)[C@@H]1O	inactive	26.4 µM (active)			inactive	11.8 µM (active)		20.9 µM (active)				
CC(C)=CC[C@@H](O)C1=CC(=O)c2c(O)ccc(O)c2C1=O	inactive	2.35 µM (active)	inactive	inactive	inactive	1.05 µM (active)						
COc1ccc(Cc2ccc(NC(N)=O)cc2)cc1-c1cccc(Cl)c1	inactive	18.7 µM (active)	inactive		inactive			23.5 µM (active)				
Cc1cc(OCCCc2c(C(=O)O)n(Cc3cccnc3)c3c(-c4c(COc5ccc(N6CCN([S+](C)(=O)[O-])CC6)cc5)nn(C)c4C)cccc23)cc(C)c1Cl	inactive	20.9 µM (active)	inactive		inactive	23.5 µM (active)	18.7 µM (active)	23.5 µM (active)				
COC1CCC(N(C(=O)C2CCC(C)CC2)c2cc(C3=CCCCC3)sc2C(=O)O)CC1 (stereo not drawn)	inactive	20.9 µM (active)	inactive	inactive	inactive		inactive	inactive				
CC(C)(Cc1ccc2ccccc2c1)NC[C@@H](O)COc1cccc(Cl)c1C#N	inactive	16.6 µM (active)	inactive	inactive	inactive		inactive	14.8 µM (active)				
O=C(Nc1cccc(Br)c1)c1cccc(S(=O)(=O)N2CCCCCC2)c1	inactive	23.5 µM (active)			inactive							
c1ccc2c(-c3cnn4cc(-c5ccc(N6CCNCC6)cc5)cnc34)ccnc2c1	inactive			4.18 µM (active)	inactive			inactive		inactive	26.4 µM (active)	
O=C(NCc1ccncc1)C12C[C@H]3C[C@@H](C1)CC(c1ccc(Cl)cc1)(C3)C2	inactive	26.4 µM (active)	inactive		inactive	20.9 µM (active)						
O=c1cc(N2CCOCC2)oc2c(-c3cccc4c3sc3ccccc34)cccc12	inactive	10.5 µM (active)	inactive	18.7 µM (active)	inactive	5.9 µM (active)	18.7 µM (active)		inactive			
CC1(C)O[C@H]2C[C@@H]3[C@H]4CCC5=CC(=O)C=C[C@]5(C)[C@@]4(F)[C@@H](O)C[C@]3(C)[C@]2(C(=O)CO)O1	inactive	inactive	inactive	inactive	inactive		inactive					inactive
NC(=O)c1cnc(-c2ccc(C3(N)CCC3)cc2)c(-c2ccccc2)c1	inactive	inactive	inactive		inactive		inactive		16.4 µM (active)			
CCOC(=O)O[C@]1(C(=O)OCCl)CC[C@@H]2[C@H]3CCC4=CC(=O)C=C[C@]4(C)[C@@H]3[C@@H](O)C[C@@]21C	inactive	inactive	inactive	inactive	inactive	inactive	inactive		inactive			inactive
COc1ccc2c3c1OC1C[C@@H](O)C=C[C@@]31CCN(C)C2 (stereo partly drawn)	inactive	20.9 µM (active)	inactive	inactive	inactive							

— PubChem BioAssay (NCATS)
